In PubChem BioAssay (NCI):
About 83,000 compounds went through this panel and 20% of them were active in at least one assay; those are over-represented in the sample as a whole.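 A percent growth of 40 corresponds to 60% growth inhibition; 0 means no net growth; -100 means all cells died. Active threshold: below 10.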 The source made the active and inactive calls.

Columns and labels:
Experiment in all cases: NCI-60 one-dose screen, 48 h (100 = growth as untreated, 0 = no growth, -100 = all killed)
[1] = system: HCT-15 colon; conditions: 10 µM unless noted
[2] = system: HT29 colon; conditions: 10 µM unless noted
[3] = system: SNB-75 CNS; conditions: 10 µM unless noted
[4] = system: U251 CNS; conditions: 10 µM unless noted
[5] = system: SK-MEL-5 melanoma; conditions: 10 µM unless noted
[6] = system: UACC-62 melanoma; conditions: 10 µM unless noted
[7] = system: LOX IMVI melanoma; conditions: 10 µM
[8] = system: SK-MEL-28 melanoma; conditions: 10 µM unless noted
[9] = system: EKVX NSCLC; conditions: 10 µM unless noted
[10] = system: SN12C renal; conditions: 10 µM unless noted
[11] = system: TK-10 renal; conditions: 10 µM unless noted
[12] = system: ACHN renal; conditions: 10 µM unless noted
[13] = system: CAKI-1 renal; conditions: 10 µM unless noted
[14] = system: A498 renal; conditions: 10 µM unless noted
[15] = system: CCRF-CEM leukemia; conditions: 10 µM unless noted
[16] = system: MOLT-4 leukemia; conditions: 10 µM unless noted
[17] = system: SNB-19 CNS; conditions: 10 µM unless noted
[18] = system: PC-3 prostate; conditions: 10 µM unless noted
[19] = system: SK-MEL-2 melanoma; conditions: 10 µM unless noted
[20] = system: UO-31 renal; conditions: 10 µM unless noted

Measured: growth

Nc1nc2ncc(CNc3ccc(C(=O)NC(CCC(=O)NC(CCC(=O)NC(CCC(=O)NC(CCC(=O)NC(CCC(=O)O)C(=O)O)C(=O)O)C(=O)O)C(=O)O)C(=O)O)cc3)nc2c(=O)[nH]1 (stereo not given)
inactive: [1] 103% | [2] 107% | [3] 107% | [4] 110% | [5] 94.7% | [6] 94.5% | [7] 100% | [8] 110% | [9] 95.9% | [10] 101% | [11] 119% | [12] 110% | [13] 89.7% | [14] 116% | [15] 102% | [16] 107%

O=C1C=CC(=O)N1c1cc(Cl)c(Cl)cc1Cl
inactive: [1] 113% | [3] 82.1% | [17] 108% | [4] 101% | [18] 100% | [5] 111% | [6] 105% | [7] 97.9% | [8] 107% | [19] 87.2% | [20] 76.7% | [11] 106% | [12] 96% | [13] 103% | [14] 105% | [15] 37.5% | [16] 95.5%

S=C(SSC(=S)N1CCOCC1)N1CCOCC1
inactive: [1] 91.2% | [3] 104% | [17] 111% | [4] 58.1% | [18] 77.6% | [5] 73.2% | [6] 68.7% | [7] 78.9% | [8] 106% | [9] 95.3% | [20] 76.9% | [11] 95.7% | [12] 98.3% | [13] 79.1% | [14] 90.6% | [15] 21.9% | [16] 93.6%

O=[N+]([O-])c1ccc([I+]c2ccccc2)cc1
inactive: [1] 62.1% | [18] 62.3% | [20] 46.9% | [12] 64.2% | [13] 23.1% | [14] 39.6% | [16] 22.9%
active: [2] -55.8% | [17] -70.9% | [4] -97.1% | [5] -29.5% | [6] -17.6% | [7] -81.9% | [8] -76.8% | [9] -62.4% | [10] -56.2% | [11] 3.24%

CCNc1nnnn1CC
inactive: [1] 99.7% | [2] 109% | [3] 90.4% | [4] 106% | [18] 97.3% | [5] 101% | [7] 98.7% | [8] 113% | [9] 94.5% | [10] 93% | [20] 108% | [11] 106% | [12] 110% | [13] 99.4% | [14] 83.8% | [15] 103% | [16] 116%

CCCCCCCCCCCCNCCCc1ccccc1
inactive: [1] 23.9% | [3] 64.7% | [17] 92.2% | [6] 57.2% | [8] 73.4% | [10] 62.9% | [20] 60.8% | [11] 104% | [12] 78.1% | [13] 93% | [14] 76.5% | [15] 48.9% | [16] 54.8%

Cc1cc(C)c([I+]c2c(C)cc(C)cc2C)c(C)c1
inactive: [1] 25.7% | [11] 12.7% | [13] 29.2% | [14] 45%
active: [3] -60% | [17] -78.3% | [4] -88.7% | [5] -96.8% | [6] -92.6% | [7] -89.2% | [8] -61.4% | [9] 4.01% | [10] -66.2% | [20] -20.4% | [12] -16.1% | [15] -29.5% | [16] -41.1%

CC(=O)C1Cc2ccccc2C1=O (stereo not given)
inactive: [1] 108% | [3] 70.8% | [17] 98% | [4] 103% | [18] 94.7% | [5] 103% | [7] 94.4% | [8] 115% | [19] 124% | [10] 98% | [20] 79.5% | [11] 142% | [12] 97.6% | [13] 82.6% | [14] 110% | [15] 125% | [16] 115%

CN(C)c1ccc(/C=C/c2nccc3ccccc23)cc1
inactive: [1] 66.4% | [3] 98.8% | [17] 79.4% | [18] 83.4% | [5] 86.7% | [6] 60.9% | [7] 87.8% | [8] 89.4% | [10] 75.6% | [20] 58.4% | [11] 88.2% | [12] 87.1% | [13] 73.6% | [16] 99.9%
